From PubChem BioAssay (NCI)
The panel holds about 79,000 compounds, 15% with a hit somewhere; the sample as a whole holds those more often. A number with no mark means an inactive call. The source made the active and inactive calls. Rule as the data show it: active = growth inhibition above about 70%; inactive = the rest.

Assay: NCI Yeast Anticancer Drug Screen. Data for the sgs1 strain (AID 173);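 also: 0% = growth of vehicle-only control cultures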
Settings: S. cerevisiae sgs1 mutant, at 33.0 µM, stronger effect = higher value
Summary of the method: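 Yeast mutant strains carrying defined defects in DNA damage repair or cell cycle control were exposed to test compounds. Growth inhibition was scored against vehicle-treated controls.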
In the case of `COc1ccc2nc3cccc([N+](=O)[O-])c3c(NCCNCCN(C)C)c2c1`, the growth inhibition is reported as -1%.
In the case of `Cc1cccc(/C=N/NC(=S)NC2CCCCC2)n1`, the growth inhibition is reported as 40%.
Compound `COC(=O)C(=O)c1c(-c2ccc(Cl)c(Cl)c2)[nH]c2[nH]n(-c3ccccc3)c(=O)c2c1=O` has a growth inhibition of 61%.
With `c1ccc([P+](CCN2Cc3ccccc3C2)(c2ccccc2)c2ccccc2)cc1` the growth inhibition was 67%.
Work on `Cc1cc(C)c2[s+]snc2c1` yielded a growth inhibition of 17%.
With `CC(C)(Br)C(=O)/C=C/c1ccccc1` the growth inhibition was 70% (active).
With `Cc1ccc(S(=O)(=O)NC(=O)C2C(=O)CC3(CCCCC3)CC2=O)cc1` the growth inhibition was 68%.
`NC(=S)N1N=C2c3ccccc3CC[C@H]2[C@@H]1c1ccc(Cl)cc1` gave a growth inhibition of 67%.
With `O=[N+]([O-])/C=C/c1cc2ccc3ccccc3c2[nH]1` the growth inhibition was 94% (active).
In the case of `O=C1C(=C2CCCC2)CCC1CN1CCCCC1` (stereo unspecified), the growth inhibition is reported as 87% (active).
In the case of `OC(CC(O)(C(F)(F)F)C(F)(F)F)c1ccc(C(O)CC(O)(C(F)(F)F)C(F)(F)F)cc1` (stereo unspecified), the growth inhibition is reported as 99% (active).
`COc1cc2c(cc1OC)[C@@H](Nc1ccc(C#N)cc1)C1COC(=O)[C@@H]1C2c1cc(OC)c(O)c(OC)c1` (stereo partly specified) gave a growth inhibition of 39%.
For `O=c1cccccc1[O-].O=c1cccccc1[O-].O=c1cccccc1[O-].[Eu+3]`, the growth inhibition was 98% (active).
With `O=C1c2ccccc2C(=O)c2sc(Nc3ccccc3Cl)nc21` the growth inhibition was 99% (active).
With `NC(CCCCCCCCCCCCC(N)C(=O)c1ccccc1)C(=O)c1ccccc1` (stereo unspecified) the growth inhibition was 96% (active).
With `CC1=C(C)C(=O)C2=C(OCCO2)C1=O` the growth inhibition was 26%.
